# VDR inhibitor: Inhibitors of the vitamin D receptor (VDR): qHTS; Vitamin D3 receptor (Homo sapiens), P11473; 0.93% of 400,000 active; Potency, µM, actives largely listed as inhibitors; AID 504847, 2011; VDR-SRC2-3 peptide fluorescence polarization, 2 h
#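 FP read-out; VDR + SRC2-3 coactivator peptide; 23 nl compound by pintool; 2 h RT incubation; reagents held at 4 deg C, protected from light.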
# TSHR antag: Antagonists of the Thyroid Stimulating Hormone Receptor: HTS campaign. TSHR-expressing cells, TSH-stimulated cAMP HTRF, 2 h; hits give low values. activity change, negative = inhibition, % at 11.5 µM. 0.2% of 330,000 active. AID 504810, 2011;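 active = activity change below a set negative limit, meaning inhibition stronger than a set level, cut at about -70% in these data; inconclusive = activity change between two set negative limits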
# Target sequence (P16473 whole entry, looked up): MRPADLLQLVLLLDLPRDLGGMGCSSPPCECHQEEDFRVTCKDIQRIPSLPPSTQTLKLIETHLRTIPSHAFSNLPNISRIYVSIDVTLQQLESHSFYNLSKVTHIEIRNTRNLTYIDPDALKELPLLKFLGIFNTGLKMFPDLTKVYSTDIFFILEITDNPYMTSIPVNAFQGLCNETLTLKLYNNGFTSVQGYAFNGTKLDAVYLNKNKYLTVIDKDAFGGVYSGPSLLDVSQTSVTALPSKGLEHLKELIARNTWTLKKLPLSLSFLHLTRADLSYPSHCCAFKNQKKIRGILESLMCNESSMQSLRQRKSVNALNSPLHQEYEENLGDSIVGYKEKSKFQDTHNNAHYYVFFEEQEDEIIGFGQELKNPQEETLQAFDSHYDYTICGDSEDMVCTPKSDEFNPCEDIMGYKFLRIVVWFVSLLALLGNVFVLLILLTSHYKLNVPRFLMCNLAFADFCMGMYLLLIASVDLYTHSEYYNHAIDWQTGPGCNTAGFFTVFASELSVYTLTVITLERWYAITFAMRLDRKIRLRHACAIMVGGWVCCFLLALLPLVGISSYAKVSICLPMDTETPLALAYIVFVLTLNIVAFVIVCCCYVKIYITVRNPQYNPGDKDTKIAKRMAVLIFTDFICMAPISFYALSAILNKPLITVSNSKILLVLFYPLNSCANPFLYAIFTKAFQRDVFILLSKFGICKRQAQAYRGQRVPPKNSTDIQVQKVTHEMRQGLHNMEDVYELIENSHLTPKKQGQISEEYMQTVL
#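 TSHR-expressing cells, 200/well, pre-treated with compound, then stimulated with EC80 TSH (4nM final) for 2 hours at 37 deg C. cAMP measured by competitive HTRF: anti-cAMP cryptate antibody in lysis buffer plus cAMP-d2, read after 30 minutes at room temperature.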
# PTAP TSG101 blk: qHTS Assay for Iinhibitors of HIV-1 Budding by Blocking the Interaction of PTAP/TSG101; Tumor susceptibility gene 101 protein (Homo sapiens), Q99816; Fluorescence polarization, FITC-PTAP peptide / Tsg101 binding; Potency, µM (titrated, usually from 115 µM), usual class: inhibitors; 340,000 tested, under 10 active; active = well fitted inhibition curve with a large enough effect in the main read-out, with a control signal flat, not every such curve was filed as active; inconclusive = small, poorly fitted or top-dose-only effect, or effect the other way, or a change in a side signal; inactive = no such curve, though single readings can be large or run the other way
#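 Compounds were pin-transferred onto Tsg101 binding domain (10 uM final) in HEPES pH 7.5 buffer, then FITC-PTAP peptide was added at 50 nM final. After 20 min at RT, polarization reported peptide displacement across a qHTS concentration series.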
# uPA surface inh: qHTS for Inhibitors of Cell Surface uPA Generation; AID 540303, 2011; 0.31% of 330,000 active; Potency, µM (highest dose often 38.3 µM), hits mostly inhibitors; cell surface uPA generation assay, qHTS; active = well fitted inhibition curve with a large enough effect; inconclusive = small, poorly fitted or top-dose-only effect; inactive = no such curve, though single readings can be large or run the other way; tested in mouse RAW 264.7 cells; also: nearly all actives have a fitted effect of over 55% in size
# PLK1 PBD inh: qHTS for Inhibitors of PLK1-PDB (polo-like kinase 1 - polo-box domain): Primary Screen. Serine/threonine-protein kinase PLK1 (Homo sapiens), P53350. Plk1 PBD binding of FITC phosphopeptide, fluorescence polarization. AID 720504, 2013. Potency, µM, hits mostly inhibitors. 2.8% of 360,000 active; also: series mostly up to about 57 µM; nearly all actives have a fitted effect of over 65% in size
# A number is an active result; - = inactive; ? = inconclusive; . = no result shown. Shown are actives, neighbours in structure and some others; about 3.1% of the full set was active somewhere. Unless noted, calls follow the shape of the dose curve; as a rule, active = well fitted curve in the direction sought with a large enough effect; inconclusive = small, poorly fitted or top-dose-only effect, or another doubt; inactive = no such curve, though single readings can be large; an effect the other way counts as inactive or inconclusive.
SMILES,VDR inhibitor,TSHR antag,PTAP TSG101 blk,uPA surface inh,PLK1 PBD inh
Cc1cc(O)ccc1Nc1nc(-c2cccs2)cs1,-,-,-,-,-
Cc1nc(SCc2ccc(O)c([N+](=O)[O-])c2)n[nH]1,-,-,-,-,-
CCCCCCCC[n+]1cccc2c3ccccc3ccc21,-,?,-,0.89µM,-
CCCCNC(=O)/C(=C\c1ccc([N+](=O)[O-])o1)NC(=O)c1ccccc1,-,-,-,-,21.2µM
Cc1ccc(Nc2cccccc2=O)cc1,-,-,-,-,9.5µM
CCOC(=O)CSc1c(-c2ccc(Cl)cc2)[nH]c2ccccc12,?,-,-,-,6µM
O=C1c2cccc3c([N+](=O)[O-])ccc(c23)C(=O)N1c1ccc(Cl)cn1,-,-89,?,.,?
Cc1cc2c(n1-c1ccc(C(=O)NCc3ccccc3Cl)cc1)CCCC2,-,.,.,.,.
Cc1ccc(C)c(Cn2nnc(C(=O)NCc3ccc(Cl)cc3Cl)c2N)c1,-,.,.,.,.
CCN1C(=O)c2ccccc2Sc2ccc(NC(=O)Nc3cc(C)cc(C)c3)cc21,-,.,.,.,.
COc1ccc2c(c1)C(=O)[C@H](OC(=O)NS(=O)(=O)c1ccc(C)cc1)[C@@H](c1ccc(OC)c(Br)c1)O2,-,.,.,.,.
CC(C)NC(=O)c1ccc2c3n(nc2c1)-c1ccccc1CO3,-,-,-,0.79µM,-
CC(C)c1cnc2c(c1SCC(=O)Nc1cccc([N+](=O)[O-])c1)c(=O)n(C)c(=O)n2C,-,.,.,.,.
COn1c(=O)c(-c2cccs2)[n+]([O-])c2ccccc21,-,-,-,-,2.12µM
CCOCC(=O)Nc1nnc(COc2ccc(Cl)cc2)s1,79.4µM,-,-,-,6.7µM
CCc1ccc(S(=O)(=O)/N=C2\C=C(Nc3ccc(C(=O)O)cc3)C(=O)c3ccccc32)cc1,-,-,-,-,-
O=C(NNC(=S)NC(=O)c1ccccc1)c1ccc([N+](=O)[O-])cc1,-,-,-,-,26.7µM
CN(C)c1cccc(NC(=O)C2(C)CC2(Cl)Cl)c1 (centres undefined),-,-,-,-,-
CN(C)S(=O)(=O)c1cccc(C(=O)OCC(=O)Nc2ccccc2OC(F)F)c1,?,-,-,-,27µM
COc1ccc(/C=C/C(=O)c2ccc(C(=O)/C=C/c3ccc(OC)c(OC)c3)cc2)cc1OC,-,-,-,?,-
NC(=S)NNc1c(F)c(F)c(F)c(F)c1F,-,-,-,-,26.7µM
O=C(Nc1cccc(Cl)c1)N1CCOCC1,-,-,-,-,-
Cc1ccc(/C=N/n2c(COc3ccccc3)n[nH]c2=S)cc1,-,-,-,-,21.2µM
CCOC(=O)c1sc(NC(=O)CCN2CCN(C)CC2)c(C(=O)OCC)c1C,-,-,-,-,-
CCC[C@H](NC(=O)[C@H](CC(C)C)N(C)C(=O)CNC(=O)[C@@H](NC(=O)[C@H](Cc1ccccc1)NC(=O)[C@H](CCCCN)NC(=O)[C@@H](N)CC(=O)O)C(C)C)C(N)=O,-,.,.,.,.
SMILES,VDR inhibitor,TSHR antag,PTAP TSG101 blk,uPA surface inh,PLK1 PBD inh
COc1ccc(Br)cc1/C=C/C(=O)Nc1ccc2ccccc2c1,-,-,-,-,-
CCOc1ccc(-n2cc(C(=O)NC(C)C)c3cc(OC)c(OC)cc3c2=O)cc1,?,-,-,-,23.8µM
O=C(CCNc1ccc(Br)cc1)c1cccc([N+](=O)[O-])c1,89.1µM,-,-,-,?
O=Cc1ccc2noc(-c3ccc(F)cc3)c2c1,-,-,?,-,23.8µM
O=C(NNS(=O)(=O)c1ccccc1[N+](=O)[O-])c1cccnc1,?,-,-,-,27µM
Cc1nn(CC(C)C)c(Cl)c1C(=O)NCC1CCCO1 (centres undefined),.,.,.,.,-
CCc1ccc2oc(-c3cc(NC(=O)c4cccnc4)cc(C)c3O)nc2c1,-,.,.,.,.
Cc1cccc(C)c1OCC(=O)Nc1nc(-c2ccc(Br)cc2)ns1,-,.,.,.,.
CCOc1c(Cl)cc(CNc2ccc(N3CCCC3)cc2)cc1OC,14.1µM,-,-,-,?
O=C(Nc1cc(S(=O)(=O)N2CCOCC2)ccc1N1CCCC1)c1ccc(F)cc1,40µM,-,-,-,9.5µM
O=C(NCc1ccccc1Br)c1ccc2nc(N3CCCCC3)sc2c1,-,.,.,.,.
CC1=C(SCc2ccccc2)C(=O)c2ccccc2C1=O,14µM,.,-,-,4.7µM
O=C(COc1ccc2c(c1)OCO2)Nc1nnc(Cc2ccccc2)s1,?,-,-,-,23.8µM
O=C(Nc1c(C(=O)Nc2ccccc2F)oc2ccccc12)c1cc2ccccc2o1,-,.,.,.,.
CC(C)[C@H]1CN=C2N(C[C@H](C)NC(=O)CCC3CCCCC3)[C@H](Cc3ccc(O)cc3)CN21,-,-,.,-,13µM
NC(=O)c1csc(-c2ccc(CO)o2)n1,.,.,.,.,-
CCCOC(=O)c1c(NC(=O)C2C3C=CC(C3)C2C(=O)O)sc2c1CCC(C)C2 (centres undefined),?,-,-,-,5.32µM
COc1ccccc1NC(=O)NCCC1=CCCCC1,?,-,-,?,23.8µM
COc1cc(/C=C2\SC(=S)NC2=O)ccc1OS(=O)(=O)c1ccccc1,.,-74.2,.,.,.
c1ccc(SCc2nc3ccccc3s2)nc1,-,-,-,-,19µM
CC(=O)Nc1c(C(=O)Nc2cccc(C)c2)nnn1-c1ccc(C)cc1,-,.,.,.,.
COc1ccccc1NC(=O)CC(=O)Nc1ccccc1OC,-,-,-,-,-
Cc1ccccc1C(=O)Nc1ccccc1C(=O)NC1CC1,-,-,-,-,-
CC1C(=O)N(Cc2cn(CCC3OCCCO3)nn2)CCS(=O)(=O)N1Cc1ccc(-c2ccc(F)nc2)cc1 (centres undefined),.,.,.,.,-
Cc1cc(C#N)c(C)n1-c1cc(S(=O)(=O)N2CCOCC2)ccc1N1CCCC1,?,.,-,-,21µM
SMILES,VDR inhibitor,TSHR antag,PTAP TSG101 blk,uPA surface inh,PLK1 PBD inh
CC(C)(C)c1csc(NC(=O)Cn2cnc3ccccc3c2=O)n1,?,-,-,-,13µM
COCCCNCc1cc(C)n(-c2cc(S(=O)(=O)N3CCOCC3)ccc2N2CCCC2)c1C,-,.,-,-,-
CCCCCCCC1=CC2=C(Cl)C(=O)C(C)(OC(C)=O)C(=O)C2=CN1C (centres undefined),71µM,.,.,.,.
COCCNc1cnn(-c2ccccc2)c(=O)c1Cl,-,-122,-,-,-
CC1=C(C(N)=O)S(=O)(=O)c2ccccc21,?,-,-,-,21.2µM
CCOC(=O)c1c(NC(=O)CN(C)C)sc(C(=O)N(CC)CC)c1C,-,-,-,-,-
COc1ccc(N2CCN(C(=O)c3cccc(F)c3)CC2)c([N+](=O)[O-])c1,-,-,-,-,-

# Source: PubChem BioAssay
